Results as given in PubChem BioAssay AID602393 (Broad Institute, 2012).
In all, about 350,000 compounds went through this assay and about 7,000 (2%) were called active. For the sample, actives were picked, then their nearest neighbours and some compounds at random. A number with no mark means an inactive call. No stated cut-off is given here; in the data, active means activation above about 40%; inconclusive means no clear call, values can overlap the other calls; inactive means below that.

Test: Bmi1 luciferase reporter increase in mESCs, primary screen, esBAF inhibitor project, mouse ES cells, Bmi1 luciferase knock-in, single point (AID 602393);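 further: 0% = median of the plate's neutral control wells and 100% = double that signal; a rise in the Bmi1 reporter signal indicates esBAF inhibition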
Conditions: 24 h, at 12.5 µM, stronger effect = higher value, 100% = twice the neutral-well signal

For `C[C@@H]1CN([C@@H](C)CO)C(=O)c2cc(-c3cccnc3)cnc2O[C@H]1CN(C)Cc1ccc(-c2ccccc2)cc1`, which reporter increase is on record?
Its reporter increase is -1.47%.

With `c1ccc(CCc2ccccn2)cc1` as the molecule, how does the reporter increase read?
The reporter increase was 16.6%.

With `O=C(C[C@H]1C=C[C@@H](NC(=O)c2cnccn2)[C@H](CO)O1)NCc1ccccc1F` as the molecule, how does the reporter increase read?
The reporter increase was -1.5%.

For `O=C(COc1cccnc1[N+](=O)[O-])Nc1ccc(Cl)cc1F`, which reporter increase is on record?
The reporter increase was 43.4% (active).

With `CCC(=O)Nc1ccc2c(c1)C(=O)N(C)[C@@H]1CC[C@@H](CC(=O)Nc3cccc(OC)c3)O[C@@H]1CO2` as the molecule, how does the reporter increase read?
The reporter increase was -2.81%.

With `Fc1ccccc1-c1cc2cc3c(cc2cn1)OCO3` as the molecule, how does the reporter increase read?
The reporter increase was 16.5%.

For `OCCCN1c2ccccc2Nc2nnc(-c3ccccc3)cc21`, which reporter increase is on record?
Its reporter increase is 45.3% (active).

For `COc1ccccc1-c1ccc2c(c1)[C@H]1[C@H](CCN1S(=O)(=O)c1ccccc1)[C@@H](CO)N2`, which reporter increase is on record?
Its reporter increase is -9.94%.

For `CCCN1C[C@@H](C)[C@H](OC)CN(C)C(=O)c2ccc(NC(=O)C3CCOCC3)cc2OC[C@@H]1C`, which reporter increase is on record?
Its reporter increase is -4.1%.

For `CS(=O)(=O)N1CCc2cc(C(=O)Nc3ccccc3Br)ccc21`, which reporter increase is on record?
The reporter increase was 34.7%.

Which reporter increase does the source give for `C[C@H]1CN([C@@H](C)CO)C(=O)c2cc(NC(=O)Cn3cnnn3)ccc2O[C@H]1CN(C)C(=O)NC1CCCCC1` here?
Its reporter increase is -0.29%.

For `C[C@@H]1CCCCO[C@H](CN(C)Cc2ccc(C(F)(F)F)cc2)[C@H](C)CN([C@@H](C)CO)C(=O)c2cc(N(C)C)ccc2O1`, which reporter increase is on record?
The reporter increase was 0.085%.

With `Cc1ccc(S(=O)(=O)N[C@@H]2CC[C@@H](CCn3cc(C(C)C)nn3)O[C@H]2CO)cc1` as the molecule, how does the reporter increase read?
Its reporter increase is -3.18%.

With `COc1ccc([C@H]2CC(=O)C=C(c3ccc(C)cc3)C2)cc1` as the molecule, how does the reporter increase read?
Its reporter increase is 8.3%.

With `COCC(=O)Nc1ccc2c(c1)OC[C@H](C)N(C(=O)c1ccccn1)C[C@@H](C)[C@H](OC)CN(C)C2=O` as the molecule, how does the reporter increase read?
The reporter increase was -4.41%.

Which reporter increase does the source give for `COc1cccc(S(=O)(=O)N[C@H]2C=C[C@H](CC(=O)NC3Cc4ccccc4C3)O[C@H]2CO)c1` here?
Its reporter increase is -3.77%.

With `Cc1ccc(Cc2nc(-c3cccc(C)c3)no2)cc1` as the molecule, how does the reporter increase read?
The reporter increase was 60.8% (active).

For `O=C(c1noc2c1CCCC2)N1CCc2ccccc2C1`, which reporter increase is on record?
Its reporter increase is 63.6% (active).

With `O=S(=O)(NCC[C@H]1CC[C@@H](NS(=O)(=O)c2cccc(Cl)c2)[C@@H](CO)O1)c1cccc(F)c1` as the molecule, how does the reporter increase read?
Its reporter increase is 8.34%.

Which reporter increase does the source give for `O=C(Nc1ccccc1)N1CCN(Cc2ccccc2)CC1` here?
Its reporter increase is 40.2% (active).

Which reporter increase does the source give for `CCCCC(=O)Nc1cc(C)c2c(=O)oc3ccccc3c2n1` here?
The reporter increase was -4.09%.

With `CC(C)NC(=O)N(C)C[C@@H]1OCc2ccccc2-c2c(n(C)c3ccccc23)C(=O)N([C@@H](C)CO)C[C@H]1C` as the molecule, how does the reporter increase read?
Its reporter increase is -0.481%.

Which reporter increase does the source give for `O=C(NCC[C@@H]1CC[C@@H](NC(=O)Nc2cc(F)ccc2F)[C@H](CO)O1)Nc1ccc(Cl)cc1` here?
The reporter increase was 38.7%.

For `COc1ccc(Nc2oc(-c3ccccc3Cl)nc2C#N)cc1`, which reporter increase is on record?
Its reporter increase is 11.5%.

With `CC(C)C#Cc1ccc2c(c1)O[C@@H](CN(C)C(=O)C1CC1)[C@H](C)CN([C@H](C)CO)S2(=O)=O` as the molecule, how does the reporter increase read?
The reporter increase was 3.19%.

For `CCc1cccc(C)c1NC(=O)COC(=O)CC1CCCC1`, which reporter increase is on record?
The reporter increase was 2.51%.

Which reporter increase does the source give for `C/C=C/c1ccc2c(c1)O[C@@H](CN(C)S(C)(=O)=O)[C@@H](C)CN([C@H](C)CO)S2(=O)=O` here?
Its reporter increase is -0.163%.

For `O=C(NCC[C@H]1CC[C@H](NC(=O)C2CC2)[C@@H](CO)O1)c1cc(Cl)cc(Cl)c1`, which reporter increase is on record?
Its reporter increase is 1.12%.

For `CO[C@@H]1CC[C@H]2CCN(C)C(=O)C[C@@H](c3ccccc3)CN(C)C(=O)c3cc(C#N)ccc3OC[C@@H]1O2`, which reporter increase is on record?
The reporter increase was 3.4%.

For `COCCCNC(=O)COc1cc(C)c(Cl)c(C)c1`, which reporter increase is on record?
The reporter increase was 4.32%.

Which reporter increase does the source give for `Cc1ccc(C)c(S(=O)(=O)N2CCCOC2CNC(=O)C(=O)NC2CCCCC2)c1` (centres undefined) here?
The reporter increase was 51.3% (active).

For `Cn1cnc(S(=O)(=O)N2C[C@@H](O)COC[C@@H]3O[C@H](CC(=O)NCc4ccc(F)cc4)CC[C@H]32)c1`, which reporter increase is on record?
The reporter increase was -4.57%.

Which reporter increase does the source give for `CN1c2ccc(C#Cc3ccccc3F)cc2[C@@H]2[C@@H](CCN2C(=O)Cc2cccnc2)[C@H]1CO` here?
Its reporter increase is 1.33%.

Which reporter increase does the source give for `Cc1noc(C)c1NC(=O)N(C)C[C@@H]1Oc2ccc(NS(=O)(=O)c3ccc(Cl)cc3)cc2C(=O)N([C@@H](C)CO)C[C@H]1C` here?
The reporter increase was -6.44%.

With `CC(=O)c1ccc(NC(=O)c2sc3nc4n(c(=O)c3c2C)CCCCC4)cc1` as the molecule, how does the reporter increase read?
Its reporter increase is 56.1% (active).

For `Cc1noc(C)c1S(=O)(=O)Nc1ccc2c(c1)C(=O)N([C@H](C)CO)C[C@@H](C)[C@@H](CN(C)C(=O)C1CCCCC1)OCCCC[C@@H](C)O2`, which reporter increase is on record?
Its reporter increase is 5.24%.

With `O=C(CCc1ccccc1)NNC(=O)COc1ccc(Cl)cc1` as the molecule, how does the reporter increase read?
The reporter increase was -7.85%.

With `CSc1ccccc1OCc1cc(C(=O)N(C)CCc2c(C)n[nH]c2C)no1` as the molecule, how does the reporter increase read?
Its reporter increase is -2.74%.

For `Cc1ccccc1NC(=S)NC(=O)Cc1ccc(Cl)cc1`, which reporter increase is on record?
Its reporter increase is 5.51%.
